Consider six molecules from PubChem BioAssay (NCI).

This is part of a sample that, as a whole, favours compounds with a hit. Of some 79,000 tested, about 15% had one in any assay. Unmarked numbers belong to inactive results. Active and inactive are the calls of the source. Rule as the data show it: active = growth inhibition above about 70%; inactive = the rest.

Test [1] is described as follows: NCI Yeast Anticancer Drug Screen. Data for the rad50 strain (AID 155).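 Also: 0% = growth of vehicle-only cultures of the same strain.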 Particulars: S. cerevisiae rad50 strain growth inhibition, hits give high values. In a few lines: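 A DNA repair-deficient yeast mutant serves as the test organism; compound-induced growth inhibition is calculated against vehicle-treated cells.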
The nature of test [2]: NCI Yeast Anticancer Drug Screen. Data for the mec2-1 strain (AID 157). Particulars: S. cerevisiae mec2-1 strain, hits give high values. Summed up:
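Yeast mec2-1 mutant treated with compound. Readout: growth inhibition vs vehicle controls.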

A short description of test [3]: NCI Yeast Anticancer Drug Screen. Data for the sgs1 mgt1 strain (AID 161).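 Also: 0% = growth of cultures given vehicle only.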 Particulars: S. cerevisiae sgs1 mgt1 strain, hits give high values. Summed up: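 Test agents were incubated with a DNA-repair-mutant yeast strain. Growth was then read and compared against vehicle-treated controls.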
The nature of test [4]: NCI Yeast Anticancer Drug Screen. Data for the cln2 rad14 strain (AID 165).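 Also: 0% = growth equal to vehicle treated cultures.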 Particulars: S. cerevisiae cln2 rad14 strain, hits give high values. Summed up:
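cln2 rad14 yeast strain; compound exposure; growth inhibition read vs vehicle controls.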

The nature of test [5]: NCI Yeast Anticancer Drug Screen. Data for the bub3 strain (AID 167). Particulars: S. cerevisiae bub3 mutant strain, hits give high values. Summed up:
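Inhibition values come from growth of compound-treated mutant yeast normalised to vehicle-treated controls.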

Test [6] in a line: NCI Yeast Anticancer Drug Screen. Data for the mlh1 rad18 strain (AID 175). Particulars: S. cerevisiae mlh1 rad18 strain growth inhibition, hits give high values. Summed up:
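Yeast w/ defined DNA-repair lesions; compound exposure; growth vs vehicle controls → % inhibition.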

The mark [7] stands for this setting: at 5.0 µM (retest, dose inferred, filed as 0.5).
Where [8] appears, read: at 50.0 µM (retest, dose inferred, filed as 5.0).

For the molecule `O=S(=O)(CC(Br)Br)c1ccccc1`, the growth inhibition in test [1] (setting [7]) is 13%; in test [1] (setting [8]), 99% (active); in test [1] (at 50.0 µM), 99.5% (active); in test [2] (setting [7]), 18%; in test [2] (setting [8]), 100% (active); in test [2] (at 50.0 µM), 98.5% (active). Also, the growth inhibition in test [3] (setting [7]) is 3%; in test [3] (setting [8]) it was 99% (active); in test [3] (at 50.0 µM), 41%; in test [4] (setting [7]), 7%; in test [4] (setting [8]), 99% (active); in test [4] (at 50.0 µM), 74.8% (active). In addition, the growth inhibition in test [5] (setting [7]) is 34%; in test [5] (setting [8]) it was 99% (active); in test [5] (at 50.0 µM), 99.5% (active); in test [6] (setting [7]), 11%; in test [6] (setting [8]), 99% (active); in test [6] (at 50.0 µM), 30.9%.
Regarding `COc1cc(C(c2cc3c(cc2O)OCO3)N2CCN(C(c3ccc(O)c(OC)c3)c3cc4c(cc3O)OCO4)CC2)ccc1O` (stereo not drawn), the growth inhibition in test [1] (setting [7]) is -1%; in test [1] (setting [8]) it was 98% (active); in test [1] (at 50.0 µM) it was 99.2% (active); in test [2] (setting [7]), 3%; in test [2] (setting [8]), 99% (active); in test [2] (at 50.0 µM), 99.3% (active). Also, the growth inhibition in test [3] (setting [7]) was -3%; in test [3] (setting [8]), 97% (active); in test [3] (at 50.0 µM), 99.5% (active); in test [4] (setting [7]), 2%; in test [4] (setting [8]), 82% (active); in test [4] (at 50.0 µM) it was 96.7% (active). Besides, the growth inhibition in test [5] (setting [7]) is -1%; in test [5] (setting [8]), 99% (active); in test [5] (at 50.0 µM), 99% (active); in test [6] (setting [7]), 2%; in test [6] (setting [8]), 98% (active); in test [6] (at 50.0 µM), 98.5% (active).
On to `C=C(Br)CN1CCC2(c3ccccc3)C(O)C([Se]c3ccccc3)CCC12` (stereo not drawn), for which the growth inhibition is 85% (active) in test [1] (setting [7]); 85% (active) in test [1] (setting [8]); 83.1% (active) in test [1] (at 50.0 µM); 78% (active) in test [2] (setting [7]); 78% (active) in test [2] (setting [8]); 84% (active) in test [2] (at 50.0 µM). The growth inhibition in test [3] (setting [7]) was 81% (active); in test [3] (setting [8]), 81% (active); in test [3] (at 50.0 µM), 78% (active); in test [4] (setting [7]), 80% (active); in test [4] (setting [8]), 80% (active); in test [4] (at 50.0 µM), 83.3% (active). Further, the growth inhibition was 84% (active) in test [5] (setting [7]); 84% (active) in test [5] (setting [8]); 84.8% (active) in test [5] (at 50.0 µM); 89% (active) in test [6] (setting [7]); 89% (active) in test [6] (setting [8]); 82.8% (active) in test [6] (at 50.0 µM).
On to `COc1cccc2c1[n+]([O-])c1cccc(O)c1[n+]2[O-]`, for which the growth inhibition in test [1] (setting [7]) is 98% (active); in test [1] (setting [8]), 99% (active); in test [1] (at 50.0 µM) it was 91.4% (active); in test [2] (setting [7]) it was 99% (active); in test [2] (setting [8]), 100% (active); in test [2] (at 50.0 µM), 90.4% (active). In addition, the growth inhibition is 100% (active) in test [3] (setting [7]); 100% (active) in test [3] (setting [8]); 87.5% (active) in test [3] (at 50.0 µM); 93% (active) in test [4] (setting [7]); 99% (active) in test [4] (setting [8]); 88.4% (active) in test [4] (at 50.0 µM). For the same molecule, the growth inhibition is 99% (active) in test [5] (setting [7]); 100% (active) in test [5] (setting [8]); 84.2% (active) in test [5] (at 50.0 µM); 97% (active) in test [6] (setting [7]); 99% (active) in test [6] (setting [8]); 91.7% (active) in test [6] (at 50.0 µM).
Consider `O=C(CCCN1CCc2[nH]c3cc(F)ccc3c2C1)c1ccc(F)cc1`, for which the growth inhibition is -11% in test [1] (setting [7]); 97% (active) in test [1] (setting [8]); 84.8% (active) in test [1] (at 50.0 µM); -12% in test [2] (setting [7]); 98% (active) in test [2] (setting [8]); 68% in test [2] (at 50.0 µM). Also, the growth inhibition in test [3] (setting [7]) was -7%; in test [3] (setting [8]), 98% (active); in test [3] (at 50.0 µM) it was 90% (active); in test [4] (setting [7]), -9%; in test [4] (setting [8]) it was 94% (active); in test [4] (at 50.0 µM), 84.4% (active). Besides, the growth inhibition in test [5] (setting [7]) was -30%; in test [5] (setting [8]) it was 98% (active); in test [5] (at 50.0 µM) it was 91.7% (active); in test [6] (setting [7]), 12%; in test [6] (setting [8]) it was 99% (active); in test [6] (at 50.0 µM) it was 85.6% (active).
For the molecule `CC(C)C1=CC23CCC4C(C)(C(=O)O)CCCC4(C)C2CC1C(C(=O)O)C3C(=O)O` (stereo not drawn), the growth inhibition is 80% (active) in test [1] (setting [7]); 99% (active) in test [1] (setting [8]); 98.4% (active) in test [1] (at 50.0 µM); 89% (active) in test [2] (setting [7]); 99% (active) in test [2] (setting [8]); 98.1% (active) in test [2] (at 50.0 µM). For the same molecule, the growth inhibition was 52% in test [3] (setting [7]); 98% (active) in test [3] (setting [8]); 94.9% (active) in test [3] (at 50.0 µM); 86% (active) in test [4] (setting [7]); 99% (active) in test [4] (setting [8]); 98% (active) in test [4] (at 50.0 µM). In addition, the growth inhibition in test [5] (setting [7]) was 84% (active); in test [5] (setting [8]), 99% (active); in test [5] (at 50.0 µM), 97.6% (active); in test [6] (setting [7]), 88% (active); in test [6] (setting [8]) it was 98% (active); in test [6] (at 50.0 µM), 96% (active).
